From PubChem BioAssay
The source made the active and inactive calls.

Key:
[1] = small molecules captured by biotinylated probe aFSTL3 – biochemical, small-molecule microarray, fluorescence 635/667, stem cell growth factor project, primary screen (AID 1064); settings: higher = more signal;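 note: measures binding of the biotinylated anti-FSTL3 antibody to printed compounds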
[2] = binders from COS7 lysate, DM2A8 probe, primary screen, torsin A project, cell lysate, small-molecule microarray, fluorescence 635/667 (AID 1065); settings: higher = more signal, COS7 lysate expressing mutant human TOR1A
[3] = small molecules captured by biotinylated probe aFGF2 – biochemical, small-molecule microarray, fluorescence 635/667, stem cell growth factor project, primary screen (AID 1067); settings: higher = more signal;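 note: measures binding of biotinylated aFGF2 protein to printed compounds on slides; z-score merges feature fluorescence and signal-to-noise across triplicate slides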
[4] = small molecules captured by biotinylated probe aFGF10 – biochemical, small-molecule microarray, fluorescence 635/667, stem cell growth factor project, primary screen (AID 1071); settings: higher = more signal;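 note: score merges 667 nm spot intensity and signal to noise from triplicate slides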
[5] = target: Neurogenic locus notch homolog protein 2 (Homo sapiens) (UniProt Q04721); assay: small molecules binding Notch2 protein – biochemical, small-molecule microarray, 635 nm fluorescence, stem cell growth factors, primary screen (AID 1073); settings: higher = more signal
[6] = target: Pro-neuregulin-1, membrane-bound isoform (Homo sapiens) (UniProt Q02297); assay: small molecules binding neuregulin-1 protein – biochemical, small-molecule microarray, fluorescence 635/667, psychiatric disease protein project, primary screen (AID 1075); settings: NRG1 binding, 635 nm fluorescence, higher = more signal;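 note: score combines 667 nm spot fluorescence with signal to noise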
Pro-neuregulin-1, membrane-bound isoform (Homo sapiens), sequence (Q02297 whole entry, looked up, the tested form may be a part, canonical isoform): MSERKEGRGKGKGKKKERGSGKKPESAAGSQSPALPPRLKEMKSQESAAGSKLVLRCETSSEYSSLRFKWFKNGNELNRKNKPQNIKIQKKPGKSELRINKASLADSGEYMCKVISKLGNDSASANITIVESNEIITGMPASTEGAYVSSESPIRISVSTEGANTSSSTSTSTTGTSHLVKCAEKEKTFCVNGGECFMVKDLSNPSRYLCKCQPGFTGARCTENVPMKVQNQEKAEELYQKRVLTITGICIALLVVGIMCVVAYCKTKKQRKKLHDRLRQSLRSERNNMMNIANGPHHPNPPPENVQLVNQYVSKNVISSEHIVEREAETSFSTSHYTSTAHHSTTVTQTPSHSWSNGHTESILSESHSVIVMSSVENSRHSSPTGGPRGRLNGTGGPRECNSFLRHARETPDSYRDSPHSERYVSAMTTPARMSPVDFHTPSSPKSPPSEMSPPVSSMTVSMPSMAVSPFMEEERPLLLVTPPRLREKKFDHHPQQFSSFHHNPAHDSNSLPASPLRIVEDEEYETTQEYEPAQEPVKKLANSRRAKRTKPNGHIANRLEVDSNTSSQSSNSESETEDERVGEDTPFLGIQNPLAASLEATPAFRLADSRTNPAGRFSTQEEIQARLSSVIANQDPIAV

[7] = tested on: Neuregulin-1 EGF-like domain; assay: small molecules binding NRG1 EGF domain – biochemical, small-molecule microarray, 635 nm fluorescence, primary screen (AID 1081); settings: higher = more signal;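 note: binding of the protein to compounds printed on small-molecule microarray slides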
[8] = FRG1 expression reporter modulators in myotubes – cell-based, C2C12 myotubes, firefly/Renilla luciferase, luminescence, FRG1 inhibition for FSHD, primary screen (AID 1084); settings: FRG1 promoter luciferase, higher = more signal, called active from +8 up or from −8 down
[9] = small molecules captured by biotinylated probe aFST – biochemical, small-molecule microarray, fluorescence 635/667, stem cell growth factor project, primary screen (AID 1086); settings: higher = more signal;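 note: score merges 667 nm fluorescence with signal-to-noise of each printed compound spot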
[10] = binders of probe aHhip on microarray, primary screen, stem cell growth factor project, biochemical, small-molecule microarray, fluorescence 635/667 (AID 1087); settings: higher = more signal;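 note: score merges spot fluorescence at 667nm with spot signal to noise ratio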
[11] = tested on: PRMT1 (protein arginine N-methyltransferase 1); assay: small molecules binding arginine methyltransferase PRMT1 – biochemical, small-molecule microarray, 635 nm fluorescence, primary screen (AID 1088); settings: higher = more signal;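 note: binding of Prmt1 protein to compounds spotted on small-molecule microarray slides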
[12] = growth effects on S. cerevisiae YJM789 – YJM789 clinical isolate, OD600, 24 h, basal, primary screen (AID 1089); settings: higher = more signal, called active from +8 up or from −8 down;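 note: growth of clinical yeast isolate S. cerevisiae YJM 789 seeded 1000 cells per well; test concentration not given here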
[13] = S. pombe growth modifiers, basal conditions – strain 972, OD600, 24 h, no modulator, primary screen (AID 1090);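 note: basal condition with compound alone and no growth modifier present; test concentration not given here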; settings: S. pombe 972 growth, higher = more signal, called active from +8 up or from −8 down
[14] = budding yeast growth modifiers under rapamycin – strain BY4716, OD600, 96 h, primary screen (AID 1091); note: test concentration not given here; settings: S. cerevisiae BY4716 + rapamycin, higher = more signal, called active from +8 up or from −8 down
[15] = target: Torsin-1A-interacting protein 2 (Homo sapiens) (UniProt Q8NFQ8); assay: small molecules binding lysate-expressed LULL1 – cell lysate, human LULL1 lysate, 635/667 nm fluorescence, primary screen (AID 1092); settings: small-molecule microarray, hLULL1 lysate binding, 635 nm fluorescence; higher = more signal;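 note: probe is lysate of COS7 cells overexpressing human LULL1; score merges per-feature 667 nm fluorescence with signal-to-noise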
Torsin-1A-interacting protein 2 (Homo sapiens), sequence (Q8NFQ8 whole entry, looked up): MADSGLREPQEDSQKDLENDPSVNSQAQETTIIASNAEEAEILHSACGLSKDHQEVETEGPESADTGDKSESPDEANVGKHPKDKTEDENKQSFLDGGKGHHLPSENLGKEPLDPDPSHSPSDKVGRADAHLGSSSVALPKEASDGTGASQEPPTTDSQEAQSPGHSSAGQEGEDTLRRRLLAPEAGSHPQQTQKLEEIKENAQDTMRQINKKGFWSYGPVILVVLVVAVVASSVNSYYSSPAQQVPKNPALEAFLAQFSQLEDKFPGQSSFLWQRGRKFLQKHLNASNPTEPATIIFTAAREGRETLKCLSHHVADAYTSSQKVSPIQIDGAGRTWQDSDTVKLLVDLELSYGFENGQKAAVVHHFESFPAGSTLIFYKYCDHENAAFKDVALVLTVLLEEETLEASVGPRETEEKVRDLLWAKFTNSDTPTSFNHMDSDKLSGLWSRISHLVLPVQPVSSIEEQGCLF

[16] = optical density change of DRC41 E. coli – strain DRC41, OD650, 24 h, E. coli filamentation project, primary screen (AID 1093);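 note: MC1000 strain lacking acrAB efflux and sulA so SOS filamentation is blocked; test concentration not given here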; settings: E. coli DRC41 growth, higher = more signal, called active from +8 up or from −8 down
[17] = probe aLefty2 binding to arrayed compounds – biochemical, biotinylated probe, 635/667 nm fluorescence, primary screen (AID 1094); settings: small-molecule microarray, higher = more signal;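 note: score merges spot fluorescence near 667 nm with spot signal-to-noise ratio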
[18] = tested on: Noggin (protein binding on small-molecule microarray); assay: small molecules binding Noggin protein – biochemical, 635/667 nm fluorescence, primary screen (AID 1095); settings: 635 nm fluorescence, higher = more signal;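 note: score merges 667 nm feature fluorescence with signal to noise over triplicate slides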
[19] = target: Neurogenic locus notch homolog protein 3 (Homo sapiens) (UniProt Q9UM47); assay: small molecules binding NOTCH3 protein – biochemical, 635/667 nm fluorescence, primary screen (AID 1096); settings: small-molecule microarray, 635 nm fluorescence, higher = more signal
Neurogenic locus notch homolog protein 3 (Homo sapiens), sequence (Q9UM47 whole entry, looked up): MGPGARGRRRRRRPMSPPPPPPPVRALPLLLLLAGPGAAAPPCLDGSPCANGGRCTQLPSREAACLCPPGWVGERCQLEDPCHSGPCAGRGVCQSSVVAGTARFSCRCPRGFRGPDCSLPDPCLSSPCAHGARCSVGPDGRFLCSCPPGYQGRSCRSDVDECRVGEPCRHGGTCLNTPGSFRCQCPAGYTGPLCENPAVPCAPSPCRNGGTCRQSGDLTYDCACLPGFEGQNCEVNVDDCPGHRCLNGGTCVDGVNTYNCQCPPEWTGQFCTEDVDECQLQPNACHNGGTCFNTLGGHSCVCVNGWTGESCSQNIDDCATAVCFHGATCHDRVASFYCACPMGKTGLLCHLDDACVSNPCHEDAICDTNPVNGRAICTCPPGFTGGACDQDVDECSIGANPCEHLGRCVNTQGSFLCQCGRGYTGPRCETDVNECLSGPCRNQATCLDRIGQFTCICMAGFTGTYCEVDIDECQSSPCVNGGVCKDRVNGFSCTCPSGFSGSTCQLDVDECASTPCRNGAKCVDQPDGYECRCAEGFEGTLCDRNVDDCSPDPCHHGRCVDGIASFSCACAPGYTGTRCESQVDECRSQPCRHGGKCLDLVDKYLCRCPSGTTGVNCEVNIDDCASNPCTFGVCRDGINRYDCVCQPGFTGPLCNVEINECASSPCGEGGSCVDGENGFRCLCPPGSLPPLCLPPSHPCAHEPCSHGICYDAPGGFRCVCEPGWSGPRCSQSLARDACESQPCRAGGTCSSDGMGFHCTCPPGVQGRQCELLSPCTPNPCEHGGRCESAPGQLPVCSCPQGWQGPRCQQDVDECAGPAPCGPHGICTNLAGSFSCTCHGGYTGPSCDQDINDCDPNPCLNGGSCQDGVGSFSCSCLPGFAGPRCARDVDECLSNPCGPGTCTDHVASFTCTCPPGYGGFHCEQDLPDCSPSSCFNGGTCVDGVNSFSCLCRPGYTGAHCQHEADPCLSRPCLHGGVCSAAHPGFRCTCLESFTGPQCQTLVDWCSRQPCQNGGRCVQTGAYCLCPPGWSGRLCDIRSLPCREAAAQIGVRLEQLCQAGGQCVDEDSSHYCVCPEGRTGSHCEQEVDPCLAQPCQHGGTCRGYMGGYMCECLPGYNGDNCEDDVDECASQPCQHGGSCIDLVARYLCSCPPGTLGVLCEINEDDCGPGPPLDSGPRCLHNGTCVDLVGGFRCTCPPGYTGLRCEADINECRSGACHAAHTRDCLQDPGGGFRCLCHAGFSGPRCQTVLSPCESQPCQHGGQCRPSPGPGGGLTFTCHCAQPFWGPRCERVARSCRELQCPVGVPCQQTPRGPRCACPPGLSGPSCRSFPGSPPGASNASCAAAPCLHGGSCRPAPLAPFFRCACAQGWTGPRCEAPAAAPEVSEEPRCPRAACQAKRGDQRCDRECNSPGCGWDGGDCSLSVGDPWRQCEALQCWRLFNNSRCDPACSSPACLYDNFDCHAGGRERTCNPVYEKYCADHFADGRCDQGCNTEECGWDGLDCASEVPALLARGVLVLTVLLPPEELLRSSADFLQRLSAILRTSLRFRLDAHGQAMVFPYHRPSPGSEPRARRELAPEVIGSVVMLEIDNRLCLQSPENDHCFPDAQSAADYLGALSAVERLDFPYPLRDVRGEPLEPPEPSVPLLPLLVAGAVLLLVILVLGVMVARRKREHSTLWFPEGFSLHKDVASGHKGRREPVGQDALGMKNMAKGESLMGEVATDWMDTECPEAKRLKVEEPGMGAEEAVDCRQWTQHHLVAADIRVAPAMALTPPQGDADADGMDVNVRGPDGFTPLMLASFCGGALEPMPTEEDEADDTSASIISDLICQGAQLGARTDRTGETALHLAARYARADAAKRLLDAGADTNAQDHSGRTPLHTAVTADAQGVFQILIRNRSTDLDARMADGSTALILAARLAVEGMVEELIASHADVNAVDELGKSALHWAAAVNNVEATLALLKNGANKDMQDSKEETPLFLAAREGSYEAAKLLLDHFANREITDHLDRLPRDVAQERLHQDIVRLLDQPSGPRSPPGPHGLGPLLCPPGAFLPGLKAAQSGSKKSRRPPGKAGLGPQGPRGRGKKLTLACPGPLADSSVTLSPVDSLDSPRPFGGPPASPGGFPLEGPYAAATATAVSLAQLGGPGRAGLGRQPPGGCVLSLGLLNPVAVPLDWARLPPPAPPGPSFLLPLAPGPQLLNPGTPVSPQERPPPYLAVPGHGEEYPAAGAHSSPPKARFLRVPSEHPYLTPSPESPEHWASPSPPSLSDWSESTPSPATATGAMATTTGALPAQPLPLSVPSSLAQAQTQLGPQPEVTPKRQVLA

[20] = probe aEGFR binding to arrayed compounds – biochemical, biotinylated probe, 635/667 nm fluorescence, primary screen (AID 1097); settings: small-molecule microarray, higher = more signal;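 note: probe is a biotinylated anti-EGFR antibody binding compounds printed on slides; score combines fluorescence near 667 nm and signal to noise of each spot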

| Compound | composite z-score [1] | composite z-score [2] | composite z-score [3] | composite z-score [4] | composite z-score [5] | composite z-score [6] | composite z-score [7] | z-score [8] | composite z-score [9] | composite z-score [10] | composite z-score [11] | z-score [12] | z-score [13] | z-score [14] | composite z-score [15] | z-score [16] | composite z-score [17] | composite z-score [18] | composite z-score [19] | composite z-score [20] |
| --- | --- | --- | --- | --- | --- | --- | --- | --- | --- | --- | --- | --- | --- | --- | --- | --- | --- | --- | --- | --- |
| CC(=O)n1cc(C(O)C2C=CC3C(=O)N(c4ccccc4)C(=O)C3N2Nc2ccccc2F)c2ccccc21 (stereo not given) | -0.146 | 0.25 | -0.0757 | -0.274 | 0.021 | 1.69 | 1.02 | 0.625 (inactive) | -0.346 | 0.0505 | 0.799 | -0.626 (inactive) | -0.169 (inactive) | -1.6 (inactive) | 2.51 | 1.01 (inactive) | -0.138 | -0.872 | -0.382 | -0.146 |
| CCCCCCCCCCC(O)C1C=CC2C(=O)N(C)C(=O)C2N1N1CCCCC1 (stereo not given) | 0.449 | -0.346 | -0.213 | -1.1 | -1.96 | 0.252 | -0.413 | -0.635 (inactive) | -0.744 | -0.0423 | -0.804 | 1.16 (inactive) | -2.31 (inactive) | 2.18 (inactive) | 1.64 | -1.6 (inactive) | -0.118 | -1.9 | -1.14 | -0.368 |
| CCCCCCc1nc(-c2ccc(OC)nc2)cc2c1[Si](C(C)C)(C(C)C)OC2 | -0.0192 | 0.456 | -0.15 | -0.0125 | -0.383 | -0.151 | -0.769 | 0.366 (inactive) | -0.193 | 0.0306 | -0.741 | -0.1 (inactive) | -0.283 (inactive) | -0.218 (inactive) | -0.342 | -0.647 (inactive) | -0.143 | -0.374 | -0.123 | -0.24 |
| O=C1c2ccccc2[C@](Cc2ccccc2I)(C(=O)O)[C@H](c2ccc(CO)cc2)N1Cc1ccccc1 | 0.877 | 0.996 | -0.101 | 0.0611 | 0.19 | 1.51 | 1.23 | -1.1 (inactive) | -0.0119 | -0.226 | 1.55 | -2.23 (inactive) | -0.912 (inactive) | -1.22 (inactive) | 2.5 | 0.66 (inactive) | 0.0299 | -0.57 | -0.0277 | -0.027 |
| C=CCC(OC(C)=O)[C@@H]1[C@@H](N(Cc2cccc3ccccc23)C(=O)c2ccc(-c3ccccc3)cc2)c2cc(OCCCO)ccc2N1C(=O)c1ccc2ccccc2n1 (stereo not given in full) | -0.093 | 0.116 | -0.0158 | 0.0632 | 0.285 | 0.298 | 0.037 | -0.612 (inactive) | 0.386 | 0.28 | 0.929 | -0.637 (inactive) | 0.651 (inactive) | -0.0728 (inactive) | 1.01 | -0.747 (inactive) | 0.157 | 0.37 | 0.296 | -0.0271 |
| COC(=O)C1=CC(CCCO)=CC(c2ccc(CN3CCCC3)cc2)N(Cc2sc3ccccc3c2Cl)C=C1C(=O)OC (stereo not given) | 0.688 | 2.31 | 0.321 | 1.31 | 1.73 | 2.43 | 1.32 | -0.591 (inactive) | 1.21 | 0.167 | 1.54 | -3.34 (inactive) | -7.33 (inactive) | -1.39 (inactive) | 3.3 | -0.542 (inactive) | 0.91 | 0.766 | 1.04 | 0.681 |
| Cc1ccc(S[C@]2(C(=O)NC3CC3)CC(=O)N(Cc3cc(C(F)(F)F)cc(C(F)(F)F)c3)[C@@H]2c2ccc(CO)cc2I)cc1 | 0.385 | 1.11 | 0.21 | 0.0945 | -0.262 | 0.212 | 1.27 | 0.528 (inactive) | 0.457 | -0.494 | 1.28 | -5.04 (inactive) | -3.38 (inactive) | -0.429 (inactive) | 2.2 | 0.545 (inactive) | -0.242 | 0.502 | 0.409 | 0.395 |
| COc1ccc([Si](C)(C)[C@H]2[C@H](CCO)O[C@@]3(C(=O)N(Cc4ccc(N5CCOC5=O)cc4)c4ccccc43)[C@@H]2C)cc1 | 0.173 | 0.306 | -0.137 | 0.034 | -0.0425 | 1.11 | 0.664 | -4.39 (inactive) | -0.083 | -0.0994 | 1.06 | 3.62 (inactive) | 0.623 (inactive) | 35.9 (active) | 1.27 | 0.816 (inactive) | -0.139 | 0.0178 | 0.287 | -0.315 |
| COC(=O)[C@@]1(Cc2ccc(OC)cc2)[C@H]2c3cc(C(=O)N(C)C)n(Cc4ccsc4Br)c3C[C@H]2CN1C(=O)c1ccccc1 | 0.254 | -0.162 | 0.336 | 0.752 | 1.64 | 1.89 | 0.856 | -0.778 (inactive) | 0.45 | 0.239 | -0.323 | 1.36 (inactive) | 1.51 (inactive) | 1.53 (inactive) | 3.41 | 0.126 (inactive) | 0.599 | -0.56 | 0.251 | 0.301 |
| Cc1c(NC(=O)/C(C#N)=C/c2ccc(Cl)cc2)c(=O)n(-c2ccccc2)n1C | -0.268 | -0.113 | -0.0909 | 0.589 | 0.746 | 0.942 | 1.2 | -0.131 (inactive) | 0.52 | 0.0623 | 0.505 | -1.53 (inactive) | -1.57 (inactive) | -0.311 (inactive) | 1.55 | -0.155 (inactive) | -0.0657 | 0.532 | 0.992 | -0.153 |
